Bioassay records as filed in PubChem BioAssay.
Most compounds without a hit are left out; they make up all but 4.1% or so of the library.
CaV13 ICDI inh: Primary screen for inhibitors of IQ motif and Ca2+-dependent inactivation inhibitor domain binding in CACNA1D, Förster resonance energy transfer in living cells, …; HEK cells, CFP/YFP FRET ICDI-IQ, plate reader, 10 min; percent FRET-ratio fall versus neutral wells; inhibition, % at 12.3 µM; 340,000 tested, 0.098% active; AID 743397;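 active = mean replicate inhibition of at least 30% and at least 1% of replicates passing that level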
IDE inh: inhibits human insulin-degrading enzyme in HEK cells; FAbetaB cleavage, fluorescence polarization; inhibition, % at 5.59 µM; 320,000 tested, 0.41% active;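 active = percent inhibition above the average of all tested compounds plus 3 SD, set per screening campaign, cut at about 16% in these data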;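 also: IDE supplied by intact live HEK cells; FP after avidin binding of uncleaved biotin substrate so inhibition keeps polarization high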
ALR H2O2 inh: human ALR oxidase inhibition via reduced H2O2; P55789; purified ALR, DTT oxidation, H2O2 HRP-luminol luminescence; inhibition, % (no concentration beside the values); 290,000 tested, 3.8% active; AID 485317;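 active = mean replicate inhibition above about 79%, with every replicate also reaching it, limit read from the data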
PolyA inh: blocks polyadenylation in yeast reporter cells; activity score, % at 12 µM; S. cerevisiae SKY197-pL101 polyadenylation reporter, beta-gal luminescence; efflux-impaired pdr1/pdr3 knockout yeast; score 100 = 6 SD above DMSO; 300,000 tested, 0.02% active;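 active = lowest replicate activity score at least 50, where 100 means six control SD above control mean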;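 also: yeast exposed to compound for 9 h at 30 °C; higher score means more reporter readthrough which indicates perturbed polyadenylation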
M18AAP inhibitor: blocks P. falciparum M18 aspartyl aminopeptidase. recombinant PfM18AAP, H-Glu-NHMec fluorogenic cleavage. inhibition, % at 7.35 µM. 290,000 tested, 1.2% active;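 active = inhibition above the campaign mean inhibition over all tested compounds plus 3 SD, cut at about 28% in these data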
IDE act: IDE (human) activation, cell-based | P14735 | HEK cells, FAbeta-B cleavage, fluorescence polarization; 0% vehicle, 100% cell-free pure enzyme wells | activation, % at 5.96 µM | 340,000 tested, 0.073% active | AID 493087;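 active = activation above the mean of all tested compounds plus 3 SD, set per screening campaign, cut at about 17% in these data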
Hits are given with their value; i = inactive; ? = inconclusive; nt = no result given; + = active, no number.

SMILES	CaV13 ICDI inh	IDE inh	ALR H2O2 inh	PolyA inh	M18AAP inhibitor	IDE act
CC(C)C[C@H]1CNC(=S)N1CC1CCN(CCCC2CCCC2)CC1	nt	nt	nt	nt	nt	i
CN(/N=C/c1cc(Br)cc(Br)c1O)c1ccccc1	i	i	i	i	i	i
Oc1c(Br)cc(C=Nc2ccc3nc(-c4ccccc4)[nH]c3c2)c(O)c1Br	i	i	i	i	29	nt
O=C(NNC(=S)NC(=O)c1ccccc1Cl)c1cccc([N+](=O)[O-])c1	i	i	97	i	i	i
CCOC(=O)C1=C(Nc2ccc(C)cc2)CC(C)(O)C(C(=O)OCC)C1c1ccccc1 (stereo unspecified)	i	i	i	i	i	i
Cc1cc(C)c(S(=O)(=O)Nc2ccc(N3CCOCC3)cc2)c(C)c1	i	i	86	i	i	i
Cc1cccc(NNC(=S)Nc2ccccc2)c1	i	nt	nt	nt	nt	nt
Cc1nc2c(sc3nc(N4CCOCC4)c4c(c32)CC(C)(C)OC4)c(-c2ccc(Cl)cc2)c1C(=O)O	i	i	i	i	i	i
O=C(NCCCN1CCCC1)c1ccc2c(Cl)c3c(nc2c1)CCCC3	i	i	94.2	i	i	i
CC(C)C(=O)Nc1cccc(C(=O)Nc2nccs2)c1	nt	i	i	i	i	i
Cc1ccc(S(=O)(=O)n2cnc(C)c2)cc1	i	i	i	i	i	i
COc1ccc(CC(=O)NCCc2ccc(OC)c(OC)c2)cc1	i	i	i	i	i	i
O=C(COc1ccccc1)NNc1c2ccccc2nc2ccccc12	nt	i	98	i	i	i
Cn1c(O)c(/C=C2\C=Nc3ccccc32)sc1=Nc1ccc(C(=O)O)cc1	i	i	i	i	i	i
O=c1c(Cl)c(N2CCN(c3ccccc3)CC2)cnn1C12CC3CC(CC(C3)C1)C2	i	i	86	i	i	i
O=C(O)c1ccccc1C(=O)Nc1ccc(Oc2cccc3ccccc23)cc1	i	nt	nt	i	i	i
CN(C)S(=O)(=O)c1cccc(NC(=O)CSc2ncnc3ccccc23)c1	i	i	99	i	i	i
COc1cc(-c2noc(C)c2C(=O)N[C@@H](CO)Cc2ccccc2)cc(OC)c1OC	i	nt	nt	nt	nt	i
Cc1ccc(S(=O)(=O)CC(=O)NC(C)(C)C)cc1	i	i	i	i	i	i
CCCSc1nc(O)c(C2OC(=O)c3c2ccc(OC)c3OC)c(=O)n1C (stereo unspecified)	i	i	?	i	i	i
CC1(C(=O)NCc2ccccc2)CSCC(=O)N1C1CCN(Cc2ccccc2)CC1 (stereo unspecified)	i	nt	nt	nt	nt	nt
CSc1sc(-c2ccnc(=S)[nH]2)c(-c2ccccc2)c1C#N	i	i	96.0	i	i	nt
Nc1ccccc1C(O)(Cc1ccccc1)c1ccccc1 (stereo unspecified)	i	i	99	i	i	i
O=C(Nc1ccccc1O)N1c2ccccc2Sc2ccccc21	i	i	84	i	i	i
COc1ccc([N+](=O)[O-])cc1NC(=O)CSc1ccc2ccccc2c1	i	i	98.9	i	i	i
SMILES	CaV13 ICDI inh	IDE inh	ALR H2O2 inh	PolyA inh	M18AAP inhibitor	IDE act
N#CC1=C(N)Oc2cc(N)ccc2C1C1CC=CCC1 (stereo unspecified)	i	i	92.6	i	i	i
C=Cc1ccc(Cn2c(C)c(C(=O)NCc3cccc(C)c3)sc2=O)cc1	69	nt	nt	nt	nt	nt
CC(C)[C@H](NC(=O)N1CC(=O)Nc2ccccc21)C(=O)N[C@@H](Cc1ccccc1)C(=O)O	nt	i	i	i	i	i
N#CC1=C(N)NC(SCC(=O)Nc2ccccc2)=C(C#N)C12CCCC2	i	i	95	i	i	i
CC(C)c1cccc(C(C)C)c1NC(=O)COC(=O)C1=COCCO1	i	i	i	i	i	i
O=C(CC(C(=O)N1CCc2ccccc21)n1ccnc1)NCc1cccnc1 (stereo unspecified)	i	i	nt	i	i	i
